Measured values from PubChem BioAssay (NCATS).
“And” between values parts separate entries of the source, which are not always exact repeats. Equal values may be shown once. Inconclusive results are not listed. A call without a number means that no potency is given here. The source made the active and inactive calls. Unless noted, calls come from the whole dose curve; as a rule, active = well fitted curve in the direction sought with a large enough effect; inconclusive = small, poorly fitted or top-dose-only effect, or another doubt; inactive = no such curve, though single readings can be large; an effect the other way counts as inactive or inconclusive.

Key:
[1] = molecular target: alpha-glucosidase (Oryza sativa, rice) (UniProt Q653V4); assay: Counterscreen for Glucocerebrosidase Inhibitors: qHTS Assay for Rice alpha-Glucosidase at pH 5.0 (AID 997)
How it was run: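 Rice alpha-glucosidase (4 nM final) with 400 uM 4-methylumbelliferyl-alpha-D-glucopyranoside in citrate buffer pH 5.0, 20 min at room temperature, stopped at pH 10; fluorescence 365/440 nm, compounds 0.7 nM–77 uM, AC50 from Hill fits.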

[2] = qHTS Assay for Lipid Storage Modulators (AID 1519; calls by dose curve); settings: Drosophila S3 cells, BODIPY lipid droplet/cell ratio, laser cytometry, cells loaded with oleic acid
How it was run: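 Cells seeded at 5,000 per well were treated with compounds over a concentration series and loaded with oleic acid (400 uM, as added). Lipid droplet fluorescence (488 nm excitation, 500-530 nm channel) was read by laser-scanning cytometry and normalized to 20 uM Triacsin C.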

[3] = molecular target: DNA repair nuclease/redox regulator APEX1 (Homo sapiens) (UniProt P27695); assay: qHTS Validation Assay for Inhibitors of the Human Apurinic/apyrimidinic Endonuclease 1 (APE1) (AID 1705; note: potency is the fitted concentration of half-maximal effect;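 for activity change, negative = inhibition: TAMRA fluorescence gain over two minutes as APE1 cuts a quenched THF abasic duplex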)
How it was run: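 Endonuclease activity of human APE1 is followed as dequenching when the enzyme incises a tetrahydrofuran abasic site in a short duplex labelled 5'-TAMRA/3'-BHQ-2 (50 nM final), after 15 min enzyme–compound preincubation at room temperature.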

[4] = Counterscreen for APE1 Inhibitors: Fluorescent Dye Displacement Validation Assay (AID 1707); note: potency is the fitted concentration of half-maximal effect
How it was run: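 Thiazole Orange (250 nM) bound to 50 nM TAMRA-labelled dsDNA with tetrahydrofuran abasic site; displacement by DNA-binding compounds lowers fluorescence. Buffer 50 mM Tris-HCl pH 7.5, 50 mM NaCl, 2 mM MgCl2, 0.01% Tween-20; endpoint read at 480/540 nm.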

[5] = molecular target: Endonuclease 4 (Escherichia coli (strain K12)) (UniProt P0A6C1); assay: Counterscreen for APE1 Inhibitors: qHTS Validation Assay for Inhibitors of Endonuclease IV (AID 1708); note: potency is the fitted concentration of half-maximal effect
How it was run: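 2 nM enzyme was preincubated with compounds for 15 min at room temperature in 50 mM Tris-HCl pH 7.5, 50 mM NaCl, 2 mM MgCl2, 1 mM DTT, 0.01% Tween-20. 50 nM THF-abasic TAMRA/BHQ-2 duplex substrate started the reaction.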

[6] = qHTS for differential inhibitors of proliferation of Plasmodium falciparum line 7G8 (AID 1815);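 note: parasite growth measured after three days of incubation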; note: potency is the fitted concentration of half-maximal effect
[7] = qHTS for differential inhibitors of proliferation of Plasmodium falciparum line GB4 (AID 1816); settings: Potency: Plasmodium falciparum GB4 proliferation inhibition;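 note: parasite growth measured after 72 h incubation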; note: potency is the fitted concentration of half-maximal effect
[8] = qHTS for differential inhibitors of proliferation of Plasmodium falciparum line 3D7 (AID 1876); note: potency is the fitted concentration of half-maximal effect
[9] = qHTS for differential inhibitors of proliferation of Plasmodium falciparum line D10 (AID 1877);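 note: parasites grown with compound for 72 h before DNA staining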; note: potency is the fitted concentration of half-maximal effect
[10] = Validation of Assay for Modulators of Lamin A Splicing (AID 1459; active = well fitted curve in the direction sought with a large enough effect in the signal ratio; the % refers to the signal ratio;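 note: cells exposed to compound for two days before reading; ratio rise marks activators and ratio drop marks inhibitors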)
How it was run: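 Splicing correction is reported by an EGFP-containing lamin A minigene in stably transfected S3 HeLa cells, while DsRed2 controls for viability and nonspecific signal. Cells are exposed to compounds for 48 hrs before the GFP over RFP ratio is taken.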

[11] = measured here: cell count channel max response
[12] = measured here: lipid channel max response

Chain of DNA repair nuclease/redox regulator APEX1 (Homo sapiens) (P27695 whole entry, looked up): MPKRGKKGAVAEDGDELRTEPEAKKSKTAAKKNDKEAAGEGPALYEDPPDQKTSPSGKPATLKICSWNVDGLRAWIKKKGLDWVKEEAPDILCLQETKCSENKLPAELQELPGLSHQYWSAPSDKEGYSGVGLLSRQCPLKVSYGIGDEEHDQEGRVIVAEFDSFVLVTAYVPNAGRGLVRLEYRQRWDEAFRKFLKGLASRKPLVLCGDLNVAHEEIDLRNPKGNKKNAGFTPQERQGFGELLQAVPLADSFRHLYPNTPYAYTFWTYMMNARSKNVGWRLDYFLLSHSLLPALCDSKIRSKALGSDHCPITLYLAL

SMILES | outcome [1] | activity change, negative = inhibition ([2]; at 25.7 µM (top of the series)) | activity change, negative = inhibition ([2]; at 57.5 µM (top of the series)) | max response [2, 11] | max response [2, 12] | Potency [3] | Potency [4] | Potency [5] | Potency [6] | Potency [7] | Potency [8] | Potency [9] | outcome [10]
CN1CCC(=C2c3ccccc3CC(=O)c3sccc32)CC1 | inactive | -3.11% (inactive) | 1.94% (inactive) | 0.637% and -29.8% | -3.73% and -28.3% | inactive | inactive | inactive | 10 µM (active) | 2.24 µM (active) | 3.55 µM (active) | 4.47 µM (active) | –
COc1ccccc1OCC(O)CN1CCN(CC(=O)Nc2c(C)cccc2C)CC1 (stereo not drawn) | – | – | 13.2% (inactive) | 8.98% | 24.1% | inactive | inactive | inactive | – | – | inactive | inactive | inactive
CCOC(=O)Nc1ccc(NCc2ccc(F)cc2)nc1N | inactive | – | 0.206% (inactive) | 49% | 49.4% | inactive | inactive | inactive | 2.82 µM (active) | 2.82 µM (active) | 3.55 µM (active) | 7.08 µM (active) | inactive
CN(C)c1nc(N(C)C)nc(N(C)C)n1 | inactive | -1.28% (inactive) | 7.55% (inactive) and -0.1% (inactive) | 4.02% and 17.6% and 11.3% | 2.91% and 27.7% and 12.4% | inactive | inactive | inactive | inactive | inactive | inactive | inactive | inactive
CC(CCc1ccc(O)cc1)NCCc1ccc(O)c(O)c1 (stereo not drawn) | – | – | – | – | – | inactive | inactive | inactive | 12.6 µM (active) | 12.6 µM (active) | – | 14.1 µM (active) | inactive
CC(C(=O)O)c1cccc(C(=O)c2ccccc2)c1 (stereo not drawn) | – | – | – | – | – | inactive | inactive | inactive | – | – | – | – | inactive
COc1ccc(C2CNC(=O)C2)cc1OC1CCCC1 (stereo not drawn) | inactive | – | – | – | – | inactive | inactive | inactive | – | inactive | inactive | inactive | inactive
COc1ccccc1OCCNCC(O)COc1cccc2[nH]c3ccccc3c12 (stereo not drawn) | – | – | 6.43% (inactive) | 5.72% | 13% | – | – | – | – | – | – | – | –
COc1ccc2c(c1)c(CC(=O)O)c(C)n2C(=O)c1ccc(Cl)cc1 | inactive | 0.248% (inactive) | 13.5% (inactive) | 4.07% and 38% | -0.937% and 62.5% | inactive | inactive | inactive | inactive | inactive | inactive | inactive | –
Nc1nnc(-c2cccc(Cl)c2Cl)c(N)n1 | inactive | – | – | – | – | inactive | inactive | inactive | inactive | – | – | inactive | inactive
Cc1cc(C(C)(C)C)c(O)c(C)c1CC1=NCCN1 | inactive | -3.48% (inactive) | -2.77% (inactive) and 10.3% (inactive) | -11.5% and -13.2% and 34.1% | -16% and -15.4% and 53.3% | inactive | inactive | inactive | – | – | – | – | –
CS(=O)(=O)Nc1ccc([N+](=O)[O-])cc1Oc1ccccc1 | inactive | -1.76% (inactive) | 14.1% (inactive) | 3.21% and 14.6% | 2.41% and 33.1% | 39.8 µM (active) | inactive | inactive | inactive | – | inactive | inactive | –
C[C@](N)(Cc1ccc(O)c(O)c1)C(=O)O | inactive | – | 1.88% (inactive) | 48.1% | 42% | 7.94 µM (active) | inactive | inactive | inactive | – | inactive | inactive | –
CC(C)(Oc1ccc(C2CC2(Cl)Cl)cc1)C(=O)O (stereo not drawn) | – | – | 1.98% (inactive) | -18.9% | -26.3% | inactive | inactive | inactive | inactive | inactive | inactive | inactive | –
COC(=O)Nc1nc2ccc(C(=O)c3cccs3)cc2[nH]1 | inactive | -7.22% (inactive) | 1.19% (inactive) | -4.31% and 9.27% | -12.3% and 9.44% | inactive | inactive | inactive | – | – | – | – | –
Cc1ccc(C(=O)Nc2ccc(S(=O)(=O)O)c3cc(S(=O)(=O)O)cc(S(=O)(=O)O)c23)cc1NC(=O)c1cccc(NC(=O)Nc2cccc(C(=O)Nc3cc(C(=O)Nc4ccc(S(=O)(=O)O)c5cc(S(=O)(=O)O)cc(S(=O)(=O)O)c45)ccc3C)c2)c1 | inactive | – | 2.55% (inactive) and 9.29% (inactive) | -19.7% and 7.39% | -18.9% and 17.7% | 8.91 µM (active) | 4.47 µM (active) | 4.47 µM (active) | – | – | – | – | –
CC(C)NCC(O)COc1ccc(CCOCC2CC2)cc1 (stereo not drawn) | – | – | -2.88% (inactive) | -16.9% | -20.2% | inactive | inactive | inactive | 10 µM (active) | – | inactive | inactive | –
CCOC(=O)c1ncn2c1CN(C)C(=O)c1cc(F)ccc1-2 | inactive | – | -0.292% (inactive) | 20.1% | 21.2% | inactive | inactive | – | inactive | inactive | inactive | inactive | –
NC12CC3CC(CC(C3)C1)C2 | inactive | -3.08% (inactive) | 3.74% (inactive) and -0.728% (inactive) | 0.387% and 4.41% and -44.8% | -3.12% and 9.04% and -45.9% | inactive | inactive | inactive | – | 11.2 µM (active) | inactive | inactive | –
OCCN1CCN(CCCN2c3ccccc3Sc3ccc(C(F)(F)F)cc32)CC1 | inactive | -3.93% (inactive) | 8.5% (inactive) and -2.13% (inactive) | -9.92% and 24.4% and 4.08% | -13.1% and 36.3% and -0.526% | inactive | inactive | – | – | – | – | – | –
